Screening data from PubChem.
DUSP3 inh = blocks human VHR1 dual specificity phosphatase | P51452 | recombinant VHR phosphatase, pNPP absorbance | inhibition, % at 13.3 µM | hit rate 0.52% among 290,000 | AID 1654; in the data active = inhibition above about 50%
Target sequence (P51452 whole entry, looked up): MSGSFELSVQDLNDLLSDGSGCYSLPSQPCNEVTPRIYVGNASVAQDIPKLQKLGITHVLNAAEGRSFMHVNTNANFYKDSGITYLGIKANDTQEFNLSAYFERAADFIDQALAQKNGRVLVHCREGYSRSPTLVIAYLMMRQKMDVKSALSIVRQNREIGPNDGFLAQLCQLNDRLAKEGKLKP
TcdB GH inh = blocks C. difficile toxin B glycohydrolase activity; P18177; TcdB glycohydrolase enzymatic assay, plate reader; inhibition, % at 9.99 µM; hit rate 0.24% among 350,000; AID 652162; in the data active = inhibition above about 10%
PrPC TRFRET = reduces human prion protein on the cell surface; cell surface PrPC, TR-FRET read-out; P04156; inhibition, % at 13.8 µM; AID 720596; hit rate 0.43% among 370,000; in the data active = inhibition above about 24%
A number is an active result; - = inactive; . = not tested or not shown. An excerpt weighted towards active compounds, which were near 0.82% of everything screened.

SMILES	DUSP3 inh	TcdB GH inh	PrPC TRFRET
O=C(COc1ncnc2ccccc12)Nc1cccc(S(=O)(=O)N2CCOCC2)c1	-	.	-
Cc1cc(C(=O)COC(=O)c2ccccc2O)c(C)n1CC1CCCO1 (configuration not stated)	.	-	-
O=C(O)c1cc(S(=O)(=O)Nc2ccc3cn[nH]c3c2)ccc1Cl	.	10	-
Cc1ccc(S(=O)(=O)NCc2ccc(C(=O)N3CCN(c4ccccc4)CC3)cc2)cc1	52.7	-	-
C[C@@H]1CN([C@@H](C)CO)C(=O)c2cccc(NS(=O)(=O)c3cn(C)cn3)c2O[C@H]1CN(C)C(=O)Nc1ccc(C(F)(F)F)cc1	.	-	.
CO[C@@H]1CN(C)C(=O)c2cc(NC(=O)c3ccc4c(c3)OCO4)ccc2OC[C@H](C)NC[C@H]1C	.	-	.
Cc1cc(C)c(C#N)c(N)n1	-	-	-
COc1cc(C(=O)C(=O)c2cc(OC)c(O)c(OC)c2)cc(OC)c1O	53.0	-	-
CCOC(=O)c1sc(=S)[nH]c1C	.	12	-
COc1ccc(OC)c(CCNC(=O)C(C)n2nc(C)c3c(C)n(-c4ccc(C)cc4)nc3c2=O)c1 (configuration not stated)	55.6	-	-
Cc1ccc(S(=O)(=O)NCC2CCC(C(=O)NC3CCCCC3)CC2)cc1 (configuration not stated)	58.2	-	-
CCC(=O)N(C)C[C@@H]1Oc2ncc(-c3ccccc3OC)cc2C(=O)N([C@H](C)CO)C[C@H]1C	.	-	.
Cc1ccc(S(=O)(=O)N(C)C[C@@H]2OCCCC[C@H](C)Oc3ccc(NC(=O)Nc4ccc(F)cc4)cc3C(=O)N([C@@H](C)CO)C[C@@H]2C)cc1	.	-	.
CCCN1[C@H](C(=O)NC2CCC2)[C@@H](CO)[C@@H]2Cn3c(ccc(-c4cccnc4)c3=O)[C@@H]21	.	-	.
COc1ccc(S(=O)(=O)Nc2ccc3c(c2)C(=O)N([C@@H](C)CO)C[C@H](C)[C@H](CN(C)S(C)(=O)=O)O3)cc1	.	-	.
CC1=C(C(=O)N2CCOCC2)C(c2ccc(Br)cc2)NC(=S)N1c1ccccc1 (configuration not stated)	-	-	-
CC1CCCN(c2ccc(C(=O)Nc3cccnc3)cc2[N+](=O)[O-])C1 (configuration not stated)	52	-	-
Cc1ccc(-n2[nH]c(C)c(/C=N/Nc3ccc([N+](=O)[O-])cc3[N+](=O)[O-])c2=O)cc1C	50	.	-
CC(=O)Nc1ccc(S(=O)(=O)N[C@@H](C)C(=O)N2CCN(c3ccccn3)CC2)cc1	.	-	-
Cc1cccc(Nc2n[nH]c(=S)s2)c1C	-	-	-
CCOc1ccc2nc(-c3ccccc3)nc(SCC(=O)Nc3ncc(C)s3)c2c1	-	.	-
Clc1ccc(CCNc2nc3ccccc3n3nnnc23)cc1	50	-	-
O=C(Cc1cccs1)Nc1nc(-c2ccc(F)c(F)c2)cs1	-	-	-
CCC(=O)Oc1ccc(C2NC(=O)c3ccccc3O2)cc1OC (configuration not stated)	60	-	-
O=C(COc1ccccc1)N=C1SC2CS(=O)(=O)CC2N1CCc1ccccc1 (configuration not stated)	-	-	-
SMILES	DUSP3 inh	TcdB GH inh	PrPC TRFRET
CCC1CCCCN1CC(=O)c1c(C)[nH]c2cc(C)ccc12 (configuration not stated)	52	-	-
CCOc1ccccc1N1CCN(c2nc3ccccc3nc2C(C#N)C(=O)OC)CC1 (configuration not stated)	-	.	-
Cc1cc(SCC(=O)N/N=C/c2ccco2)nc2ccccc12	-	14	-
CCCCNC(=O)CCCCCn1c(=O)[nH]c2cc(OC)c(OC)cc2c1=O	-	.	-
CC(C)c1nnc(NC(=O)CCC(=O)NCc2ccccc2Cl)s1	-	-	-
O=C1O[C@@H](Cc2ccccc2)[C@H]2[C@@H]3C=CCCC=C3CN2C12CCCC2	.	-	.
CCCCC(=O)NC(c1cccc([N+](=O)[O-])c1)c1ccc2cccnc2c1O (configuration not stated)	.	-	-
COc1cccc(N2CCN(c3ncnc4c3cnn4-c3ccc(C)cc3C)CC2)c1	-	-	34
Cc1cccc(Cl)c1NC(=O)N1CCCN(c2nc3ccc(Cl)cc3s2)CC1	-	-	-
C/C(=N\OCC(=O)Nc1nc2ccccc2s1)c1ccccc1	-	10	-
CCCC(=O)Oc1ccc(C2NC(=O)c3ccccc3O2)cc1OC (configuration not stated)	60	-	-
C[C@@H](NC(=O)[C@H]1[C@H](CO)[C@H]2Cn3c(cccc3=O)[C@H]2N1CC1CCCCC1)c1ccccc1	.	-	.
Cc1[nH]c(C)c(S(=O)(=O)N2CCCCC2)c1C(=O)N1CCCCC1	-	-	-
CN(C)CCN(CC1CCCN(Cc2ccccc2F)C1)C(=O)c1ccc(Cl)cc1 (configuration not stated)	-	-	-
O=C1COc2ccc(C(=O)COC(=O)Cc3ccccc3F)cc2N1	-	-	-
C=C1C(=O)[C@@]23[C@H](O)C[C@@H]4C(C)(C)CC[C@H](O)[C@]4(C)[C@@H]2C[C@H](O)[C@@H]1[C@H]3O	-	-	25
COc1cccc(-c2ccc([C@H]3[C@@H](CO)N4C(=O)CN(C(=O)c5ccncc5)C[C@@H]34)cc2)c1	.	-	.
O=[N+]([O-])c1ccccc1/C=N/N1CCN(Cc2ccccc2)CC1	58	-	-
COc1ccc(-n2c(-c3ccc(Cl)cc3)c[n+]3c2CCc2ccccc2-3)cc1	-	-	-
CN(C)c1ccc(N=Nc2ccc(C(=O)O)cc2)cc1	-	-	-
CC(C)CC#Cc1cnc2c(c1)C(=O)N([C@@H](C)CO)C[C@@H](C)[C@H](CN(C)C(=O)Nc1ccccc1F)O2	.	-	.
COc1ccc(C2NC(=O)c3ccccc3O2)cc1OC (configuration not stated)	-	.	-
C[C@@H]1CN([C@@H](C)CO)C(=O)c2cccc(NC(=O)CCCCCC(=O)Nc3ccccc3N)c2O[C@H]1CN(C)S(=O)(=O)c1cn(C)cn1	.	-	.
N#C[C@H]1[C@H](c2ccccc2C2=CCCCC2)[C@H](CO)N1C(=O)c1cccc(F)c1	.	-	.
C[C@@H]1CN([C@H](C)CO)C(=O)c2cccc(N(C)C)c2O[C@H]1CN(C)S(=O)(=O)c1ccc(F)cc1	.	-	.
SMILES	DUSP3 inh	TcdB GH inh	PrPC TRFRET
COc1ccc(CCC(=O)NC(C)c2ccccc2)cc1OC (configuration not stated)	56.9	-	-
CCN1CC(CNCc2cn(-c3ccc(OC)cc3)nc2-c2ccccc2Cl)CC1=O (configuration not stated)	-	11	-
CCS(=O)(=O)N1CC2(C1)[C@H](c1ccccc1)[C@H](CO)N2CCC(F)(F)F	.	-	.
COc1ccc(-c2ccc3n(c2=O)C[C@@H]2[C@@H](CO)[C@H](C(=O)NCCN4CCCCC4)N(C)[C@H]32)cc1	.	-	.
O=S(=O)(N[C@@H]1CC[C@H](CCn2cc(-c3ccccn3)nn2)O[C@@H]1CO)c1cccc(F)c1	.	-	.
CCCNC(=O)N(C)C[C@@H]1Oc2ncc(Br)cc2C(=O)N([C@H](C)CO)C[C@H]1C	.	-	.
